Most compounds without a hit are left out; they make up all but 1% or so of the library.
MKP-1 inh – inhibitors of human MKP-1 phosphatase. P28562. recombinant MKP-1, OMFP hydrolysis fluorescence. inhibition, %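 (compounds tested at a single concentration somewhere between 10 and 100 µM)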. 65,000 tested, 0.15% active;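 active means inhibition above about 50%, limit read from the data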;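 further: 0% = DMSO max control wells and 100% = wells with enzyme stopped by NaOH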
Target sequence (P28562 whole entry, looked up): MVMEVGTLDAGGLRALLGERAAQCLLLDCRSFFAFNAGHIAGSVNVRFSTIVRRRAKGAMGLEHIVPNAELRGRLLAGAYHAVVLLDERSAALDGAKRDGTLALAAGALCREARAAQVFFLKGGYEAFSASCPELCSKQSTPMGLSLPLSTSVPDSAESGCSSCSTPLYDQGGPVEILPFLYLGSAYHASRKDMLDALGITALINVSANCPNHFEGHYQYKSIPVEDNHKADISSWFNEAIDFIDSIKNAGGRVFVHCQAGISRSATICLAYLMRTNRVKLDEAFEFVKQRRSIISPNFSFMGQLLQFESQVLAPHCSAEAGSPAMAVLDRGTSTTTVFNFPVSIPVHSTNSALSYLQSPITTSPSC
Cdc25B inh – human M-phase inducer phosphatase 2 inhibition; P30305; recombinant Cdc25B, OMFP fluorescence Ex485/Em525; inhibition, %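 (compounds tested at 10 µM final in the well)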; 65,000 tested, 0.1% active; in the data active means inhibition above about 50%
SK-BR-3 tox 24h – SK-BR-3 proliferation inhibitors | SK-BR-3 viability, CellTiter-Glo ATP luminescence, 24 h; active compounds read low | viability, % at 10 µM | 41,000 tested, 0.47% active;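 active means viability at or below the median of all test compounds minus 3 SD, in both replicates if run twice, cut at about 45% in these data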;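 further: 100% = median untreated cell wells and 0% = median positive control drug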
Hsp90 inh – displaces geldanamycin probe from tumor Hsp90; NCI-N417 lysate Hsp90, Cy3B-geldanamycin FP displacement; inhibition, % at 30 µM; 64,000 tested, 0.35% active; AID 429;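 active means inhibition above 50%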;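 further: 0% = tracer plus lysate wells and 100% = tracer alone without lysate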
WNV NS2B-NS3 inh – inhibitors of West Nile virus NS2B-NS3 protease. P06935. WNV NS2B-NS3 protease, fluorogenic substrate Ex360/Em465; active compounds read low. z-score (test concentration not listed). 65,000 tested, 0.18% active. AID 577; in the data active means z-score below about -3
Starred values were filed as active, the others as inactive; · = not tested or not shown.

SMILES	MKP-1 inh	Cdc25B inh	SK-BR-3 tox 24h	Hsp90 inh	WNV NS2B-NS3 inh
CCCCS(=O)(=O)Nc1cc(OC)cc2cccnc12	·	·	·	1	·
O=C(OCCCN1CCCCC1)c1ccc(O)cc1	-32	57*	120	-11	0.25
CC(=O)N[C@H](C(=O)O)C(C)(C)SN=O	·	·	·	-1	·
COc1ccccc1NC(=O)CCC(=O)Nc1nnc(C(F)(F)F)s1	-26	6	66	-2	0.03
[O-][N+]1=c2ccc(Nc3ccccc3)cc2=NC12CCCCC2	21	-9	46	46	-2.6
Nc1ccc(S(=O)(=O)Nc2ccccn2)cc1	-10	-15	85	5	-3.1*
Cc1cc(NC(=O)CSc2nc3c(c(=O)n2-c2ccc(Br)cc2)SCC3)no1	29	-6	40*	-2	-1.5
COc1cc2c(=O)n(Cc3ccco3)c(=O)n(CC(=O)c3cccc(Br)c3)c2cc1OC	34	2	42*	-1	-1.2
Nc1nnc(CCN2C(=O)CSC2=O)s1	-4	-2	40*	1	1.1
COc1ccc(NC(=O)Cn2nnc(-c3ccccc3NC(=O)c3ccco3)n2)cc1	17	0	28*	-4	0.31
COc1cc(C2CC(C(F)(F)F)n3ncc(C(=O)O)c3N2)cc(OC)c1OC (stereo not given)	-8	-32	104	3	-5.8*
COc1cc(NC(=O)C=CC(=O)O)c2ncccc2c1	·	·	·	6	·
NCCCCN	·	·	·	3	·
O=C(Nc1cccc2nsnc12)C1CC(=O)N(c2ccccc2)C1 (stereo not given)	-24	-2	42*	-2	1.5
CCn1cc(C(=O)NCc2ccccn2)c(=O)c2cc(S(=O)(=O)N3CCCCC3)ccc21	33	-2	·	65*	-0.46
Oc1c(CN2CCCCC2)cc(Br)c2cccnc12	-14	-10	39*	2	4.6
Cc1ccc([N+](=O)[O-])cc1S(=O)(=O)N(C)C	·	·	·	-1	·
Cc1nnc(SCC(=O)NCCN2C(=O)CSC2=O)s1	7	-14	·	-2	-0.22
Cc1cc(C)n(-c2nc3ccccc3c(=O)n2OCc2ccc(F)cc2)n1	-31	-8	40*	2	-0.5
COc1ccc(-c2nc(N3CCCC3)nc3nn4c(C)cc(C)nc4c23)cc1	28	-1	81	-2	-0.09
COc1ccc(N2CCN(C(=O)c3cn(C4CCCC4)c(=O)c4c3c3ccccc3n4C)CC2)cc1	30	-11	·	-7	0.13
CCCCn1c(NC(C)=O)c(C#N)c2nc3ccccc3nc21	-4	6	86	-14	0.71
O=C(c1ccc2ccccc2c1)N1CCN(c2ccc(O)cc2)CC1	13	-7	·	92*	1.9
CCCCCCOC(=O)C(C#N)c1nc2ccccc2nc1N1CCCCC1 (stereo not given)	-3	0	97	-6	0.09
c1ccc2sc(Cc3nnc4n3CCCCC4)nc2c1	7	3	·	-2	-0.75
SMILES	MKP-1 inh	Cdc25B inh	SK-BR-3 tox 24h	Hsp90 inh	WNV NS2B-NS3 inh
COc1ccc(-c2nc3c(=O)n(C)c(=O)[nH]c3n2CCc2ccccc2)cc1	20	-3	74	-1	-3.5*
CCOC(=O)/C=C/S(=O)(=O)c1ccc(NC(C)=O)cc1	2	-1	3.0*	0	2.2
Cc1cccc(N2CCN(S(=O)(=O)c3ccc4c(c3)CCN4C(=O)CCC(=O)O)CC2)c1C	51*	9	·	-2	0.23
Clc1ccc(SCCn2ccnc2)cc1	-15	-12	·	-2	0.38
Cc1cccn2c(=O)c(C=NCc3ccco3)c(Nc3ccc(Cl)cc3)nc12	7	-2	·	-3	-3.3*
CC(C)NC(=O)c1cccc(Cn2cc(Cl)cn2)c1	-22	0	96	-2	-3.6*
Oc1ccc(C2CNCc3sccc32)cc1O (stereo not given)	·	·	·	58*	·
CCOc1ccccc1N(CC(=O)NC1CCCC1)C(=O)CCC(=O)Nc1cc(C)on1	30	0	92	-4	-8.6*
COc1cc(/C=C/C(=O)CC(=O)/C=C/c2ccc(O)c(OC)c2)ccc1O	5	-5	96	13	-2.2
COc1ccccc1N1CCN(CCCCNS(=O)(=O)c2cccc3c(N(C)C)cccc23)CC1	·	·	·	4	·
COc1ccc(C2CC(=O)C3=C(C2)Nc2ncnn2C3c2ccccc2C)cc1 (stereo not given)	24	0	79	-4	-0.36
O=C(CCN1C(=O)C2C3C=CC(C3)C2C1=O)NCCN1CCCc2ccccc21 (stereo not given)	-7	-2	30*	-7	1.4
COc1cc(OC)cc(C(=O)Nc2ccc(-n3cnnn3)c(C)c2)c1	8	1	·	-1	2.4
Cc1[nH]c2ccc(Br)cc2c(=O)c1CN1CCCCC1	29	5	67	2	0.86
O=C(O)c1ccc2c(c1)N(Cc1ccccc1)C(=O)c1ccccc1S2=O (stereo not given)	2	66*	·	1	-0.41
O=C1C2C=CC=CC2=NC(=S)N1CCN1CCC(=C(c2ccc(F)cc2)c2ccc(F)cc2)CC1 (stereo not given)	·	·	·	-2	·
O=C(CSc1nc2c(cnn2-c2ccccc2)c(=O)[nH]1)c1ccc(Cl)cc1	56*	35	·	4	-0.24
COc1ccc(CN2CC(C(=O)NCCCN3CCOCC3)CC2=O)cc1 (stereo not given)	22	65*	84	0	-0.99
CCn1cc(C(=O)NCc2ccco2)c(=O)c2cc(S(=O)(=O)N3CCCCCC3)ccc21	36	-11	·	2	0.2
O=C(O)CCC(NC(=O)c1ccccc1C(=O)O)C(=O)O (stereo not given)	·	·	·	1	·
CC(C)CN1C(=O)NC(NC(=O)c2ccco2)(C(F)(F)F)C1=O (stereo not given)	4	7	98	94*	-0.19
CN1C(=O)N(CN2CCCCC2)C2C1N(C)C(=O)N2CN1CCCCC1 (stereo not given)	-13	12	111	1	-12*
CCN(CC)CCCC(C)Nc1cc(O)cc2cccnc12 (stereo not given)	·	·	·	138*	·
Cc1cccc(NC(=O)Cn2c(C)c(C#N)c3ccccc32)c1C	16	-5	87	-14	0.55
CS(=O)(=O)c1nc(-c2cccs2)cc(C(F)(F)F)n1	6	9	22*	·	1.6
COc1ccc(C2CC(C(F)(F)F)n3ncc(C(=O)NCc4cccnc4)c3N2)cc1OC (stereo not given)	-1	1	60	-5	0.86
O=C(O)/C=C/c1ccc(O)c(O)c1	4	-14	114	53*	-0.32
CC(C)c1cc(NC(=O)C(C)(C)C)cc(C(C)C)c1O	-6	-4	91	-2	-0.61
CCOC(=O)c1[nH]c2ccccc2c1NC(=O)CC	8	0	·	-3	-4*

Source: PubChem
